Measured values: PubChem BioAssay AID1159580 (chemical genetic matrix, 2015)
The campaign covered roughly 5,500 compounds. About 2,000 (36%) were called active. Another 18% or so got no clear call; they are omitted. This is one part of the list. Values without a mark were called inactive. Cut-off read from the data, not from the text of the source: active = normalized growth mostly below about 0.91 (no sharp cut-off); inconclusive = no clear call, values can overlap the other calls; inactive = mostly above about 0.92.

Assay: chemical genetic growth profiling, strain panel (AID 1159580);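 note: tested at 20 µM; growth read once vehicle control cultures reached saturation at 30 °C; 1 = growth at the plate median or of vehicle wells; lower values mean less growth of the strain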
Conditions: S. cerevisiae deletion strains, growth OD

## CCC(C)C(=O)O[C@@H]1C[C@@]2(C)[C@H](c3ccoc3)OC(=O)CC23OC2(C)OC34[C@H](OC(=O)C(C)C)[C@@]3(O)[C@@H](OC(=O)C5(C)OC5C)[C@@]5(C)C[C@]3(O)[C@@](C)([C@H]5CC(=O)OC)C14O2 (some centres not stated)
Locus YJR066W, strain TOR1, active compounds read low
  normalized growth: 0.979
Locus YJR075W, strain HOC1, active compounds read low
  normalized growth: 1.02
Locus YKL009W, strain mrt4, active compounds read low
  normalized growth: 0.972
Locus YKL068W, active compounds read low
  normalized growth: 1
Locus YKL085W, strain MDH1 (second series), active compounds read low
  normalized growth: 1
Locus YKL085W, strain MDH1, active compounds read low
  normalized growth: 1
Locus YKL160W, strain elf1, active compounds read low
  normalized growth: 0.966
Locus YKL190W, strain CNB1, active compounds read low
  normalized growth: 0.999
Locus YKR001C, strain vps1, active compounds read low
  normalized growth: 0.996
Locus YKR026C, strain gcn3, active compounds read low
  normalized growth: 1
Locus YKR091W, strain srl3, active compounds read low
  normalized growth: 0.996
Locus YLL001W, strain dnm1, active compounds read low
  normalized growth: 1
Locus YLL026W, active compounds read low
  normalized growth: 1
Locus YLL041C, strain sdh2, active compounds read low
  normalized growth: 0.988
Locus YLR027C, strain aat2, active compounds read low
  normalized growth: 1.01
Locus YLR039C, strain RIC1, active compounds read low
  normalized growth: 0.774
Locus YLR058C, strain SHM2, active compounds read low
  normalized growth: 1.01
Locus YLR102C, strain apc9, active compounds read low
  normalized growth: 1.01
Locus YLR113W, strain HOG1, active compounds read low
  normalized growth: 1.01
Locus YLR221C, strain rsa3, active compounds read low
  normalized growth: 0.994
Locus YLR258W, strain gsy2, active compounds read low
  normalized growth: 0.983
Locus YLR262C, strain YPT6 (second series), active compounds read low
  normalized growth: 0.647 (active)
Locus YLR268W, strain sec22, active compounds read low
  normalized growth: 0.958
Locus YLR320W, strain mms22, active compounds read low
  normalized growth: 0.999
Locus YLR342W, strain FKS1, active compounds read low
  normalized growth: 1.01
Locus YLR357W, strain rsc2, active compounds read low
  normalized growth: 1.03
Locus YLR370C, strain arc18, active compounds read low
  normalized growth: 0.996
Locus YLR371W, strain rom2, active compounds read low
  normalized growth: 1.01
Locus YLR384C, strain iki3, active compounds read low
  normalized growth: 1.01
Locus YLR418C, strain cdc73, active compounds read low
  normalized growth: 1.04
Locus YML016C, strain PPZ1, active compounds read low
  normalized growth: 1.01
Locus YML032C, strain rad52, active compounds read low
  normalized growth: 0.98
Locus YML120C, strain ndi1, active compounds read low
  normalized growth: 1.01
Locus YML124C, strain tub3, active compounds read low
  normalized growth: 0.998
Locus YMR058W, strain fet3, active compounds read low
  normalized growth: 1.01
Locus YMR078C, strain ctf18, active compounds read low
  normalized growth: 0.999
Locus YMR125W, strain sto1, active compounds read low
  normalized growth: 1.01
Locus YMR129W, active compounds read low
  normalized growth: 0.99
Locus YMR205C, strain PFK2, active compounds read low
  normalized growth: 0.975
Locus YMR223W, strain ubp8, active compounds read low
  normalized growth: 1.01
Locus YMR231W, strain pep5, active compounds read low
  normalized growth: 0.992
Locus YMR307W, strain GAS1, active compounds read low
  normalized growth: 1.01
Locus YNL067W, strain RPL9B, active compounds read low
  normalized growth: 1.05
Locus YNL071W, strain lat1, active compounds read low
  normalized growth: 1.02
Locus YNL128W, strain TEP1, active compounds read low
  normalized growth: 0.99
Locus YNL153C, strain GIM3, active compounds read low
  normalized growth: 1.07
Locus YNL183C, strain NPR1, active compounds read low
  normalized growth: 0.988
Locus YNL209W, strain ssb2, active compounds read low
  normalized growth: 1.02
Locus YNL233W, strain BNI4, active compounds read low
  normalized growth: 1.04
Locus YNL248C, strain rpa49, active compounds read low
  normalized growth: 1.03
Locus YNL250W, strain rad50, active compounds read low
  normalized growth: 1.05
Locus YNL271C, strain bni1, active compounds read low
  normalized growth: 1.01
Locus YNL298W, strain CLA4, active compounds read low
  normalized growth: 1.02
Locus YNL307C, strain MCK1, active compounds read low
  normalized growth: 1.01
Locus YNL322C, strain KRE1 (second series), active compounds read low
  normalized growth: 1
Locus YNL322C, strain KRE1, active compounds read low
  normalized growth: 1
Locus YNR049C, strain mso1, active compounds read low
  normalized growth: 1.01
Locus YNR052C, strain pop2, active compounds read low
  normalized growth: 1.03
Locus YOL012C, strain htz1
  normalized growth: 0.642
Locus YOL147C, strain pex11, active compounds read low
  normalized growth: 0.999
Locus YOR001W, strain rrp6, active compounds read low
  normalized growth: 1
Locus YOR061W, strain CKA2, active compounds read low
  normalized growth: 0.987
Locus YOR069W, strain VPS5, active compounds read low
  normalized growth: 1
Locus YOR070C, strain gyp1, active compounds read low
  normalized growth: 1.02
Locus YOR080W, strain dia2, active compounds read low
  normalized growth: 1.01
Locus YOR083W, strain WHI5, active compounds read low
  normalized growth: 1.01
Locus YOR106W, strain vam3, active compounds read low
  normalized growth: 0.998
Locus YOR136W, strain idh2, active compounds read low
  normalized growth: 1.01
Locus YOR144C, strain elg1, active compounds read low
  normalized growth: 0.998
Locus YOR184W, strain ser1, active compounds read low
  normalized growth: 0.971
Locus YOR231W, strain MKK1, active compounds read low
  normalized growth: 0.991
Locus YOR265W, strain rbl2, active compounds read low
  normalized growth: 0.984
Locus YOR270C, strain vph1, active compounds read low
  normalized growth: 0.777 (active)
Locus YOR290C, strain snf2, active compounds read low
  normalized growth: 1
Locus YOR316C, strain cot1, active compounds read low
  normalized growth: 0.999
Locus YPL051W, strain arl3, active compounds read low
  normalized growth: 0.983
Locus YPL055C, strain LGE1, active compounds read low
  normalized growth: 0.979
Locus YPL078C, strain atp4, active compounds read low
  normalized growth: 0.992
Locus YPL106C, strain sse1, active compounds read low
  normalized growth: 1.06
Locus YPL240C, strain hsp82, active compounds read low
  normalized growth: 1
Locus YPL241C, strain CIN2, active compounds read low
  normalized growth: 0.983
Locus YPL256C, strain CLN2, active compounds read low
  normalized growth: 1.04
Locus YPR119W, strain clb2, active compounds read low
  normalized growth: 1.01
Locus YPR141C, strain kar3, active compounds read low
  normalized growth: 1.01
Locus YPR163C, strain tif3, active compounds read low
  normalized growth: 1.01
Locus YPR167C, strain met16, active compounds read low
  normalized growth: 1.01
Strain wtn01, active compounds read low
  normalized growth: 0.982
